Data published in PubChem BioAssay AID743446 (Broad Institute, 2014).
Results with a measured potency or affinity are listed apart. Calls of active or inactive are those of the source. How the calls were made is not given here.

Assay: HEK293 cell cytotoxicity, dose response, cytotoxicity control, plate reader, cherry-picked samples (AID 743446)
Conditions: stronger effect = lower value; at 26 µM unless noted

For `C[C@H](CO)N1C[C@H](C)[C@H](CN(C)C(=O)CN2CCOCC2)Oc2ncc(C#CCN(C)C)cc2C1=O`, the max activity was 18.5% [at 0.42 µM] (inactive).
In the case of `C[C@@H]1CN([C@@H](C)CO)C(=O)c2cccc(NC(=O)Nc3ccc(C(F)(F)F)cc3)c2O[C@H]1CN(C)C(=O)Nc1cccc2ccccc12`, the max activity is reported as 14.8% [at 6 µM] (inactive).
In the case of `CO[C@@H]1CN(C)C(=O)c2cc(NC(C)=O)ccc2OC[C@@H](C)N(Cc2ccc(F)cc2)C[C@@H]1C`, the max activity is reported as 59.8% [at 0.05 µM] (inactive).
In the case of `Cc1ccc(NC(=O)c2ncn(CC(=O)N3CCN(c4ccccn4)CC3)n2)cc1C`, the max activity is reported as -13.4% [at 0.195 µM] (inactive).
For `O=C(Nc1cc(S(=O)(=O)Nc2ccccc2Cl)ccc1O)c1ccc(F)cc1F`, the max activity was -13.9% [at 0.8 µM] (inactive).
For `CCc1nc(Sc2nnnn2-c2ccccc2)c2c3c(sc2n1)CCCC3`, the max activity was -13.3% (inactive).
For `Cc1ccnc(N2C(=O)c3ccccc3C2Nc2ccc3c(c2)OCCO3)c1` (stereo not drawn), the max activity was 25.2% [at 0.05 µM] (inactive).
With `CSc1nnc(NC(=O)c2ccc3c(c2)OCO3)s1` the max activity was -9.38% [at 12 µM] (inactive).
With `CCOC(=O)Nc1ccc(N2CCOCC2)c(S(=O)(=O)Nc2ccc(Cl)cc2)c1` the max activity was -19.3% (inactive).
With `C[C@H](CO)N1C[C@H](C)[C@H](CN(C)C(=O)Cc2ccccc2)OCCCC[C@H](C)Oc2ccc(NC(=O)Nc3ccc(C(F)(F)F)cc3)cc2C1=O` the max activity was 12.5% [at 3 µM] (inactive).
In the case of `c1ccc(COc2cccc(-c3cc4nc(NCCCn5ccnc5)ccn4n3)c2)cc1`, the max activity is reported as 48.7% [at 0.195 µM] (inactive).
In the case of `COC(=O)c1ccc2nc(-c3cccc(N)c3)cn2c1`, the max activity is reported as 9.42% [at 0.195 µM] (inactive).
With `C[C@H](CO)N1C[C@H](C)[C@H](CN(C)C(=O)Nc2cccc3ccccc23)OCCCC[C@H](C)Oc2ccc(NC(=O)NC3CCCCC3)cc2C1=O` the max activity was 68.9% (inactive).
In the case of `C[C@H](CO)N1C[C@H](C)[C@H](CN(C)C(=O)Nc2ccccc2)OCCCC[C@H](C)Oc2ccc(NC(=O)Nc3ccccc3)cc2C1=O`, the max activity is reported as 21.5% (inactive).
With `COc1cccc(-c2cc(C(=O)N3CCCCCC3)no2)c1` the max activity was -9.64% [at 12 µM] (inactive).
For `C[C@H](CO)N1C[C@H](C)[C@H](CN(C)C(=O)Nc2ccc(F)cc2)OCCCC[C@H](C)Oc2ccc(NC(=O)NC3CCCCC3)cc2C1=O`, the max activity was 38.8% [at 12 µM] (inactive).
With `COc1ccc(C(=O)Nc2ccc3ncccc3c2)cc1` the max activity was -20.3% (inactive).
For `C[C@H](CO)N1C[C@H](C)[C@H](CN(C)C(=O)Nc2ccc(F)cc2)OCCCC[C@H](C)Oc2ccc(NC(=O)C3CCCCC3)cc2C1=O`, the max activity was -10.8% [at 6 µM] (inactive).
For `Cc1nc2c(OCCC3CCCCC3)cccn2c1N(C)C(=O)CCC1CCCC1`, the max activity was -22.5% [at 6 µM] (inactive).
In the case of `O=C(NCc1ccc(F)cc1)c1cc(C2CCCCN2S(=O)(=O)c2cccs2)on1` (stereo not drawn), the max activity is reported as 15.1% [at 0.38 µM] (inactive).
For `C[C@H](CO)N1C[C@H](C)[C@H](CN(C)C(=O)Nc2cccc3ccccc23)OCCCC[C@H](C)Oc2ccc(NC(=O)CCC(F)(F)F)cc2C1=O`, the max activity was 78.9% (inactive).
In the case of `COc1ccc(S(=O)(=O)N(C)C[C@@H]2OCc3cnnn3CCCC(=O)N([C@@H](C)CO)C[C@H]2C)cc1`, the max activity is reported as 0% [setting not given] (inactive).
For `Cc1ccc2nc(-c3ccc(NC(=O)C4CCCO4)cc3)[nH]c2c1` (stereo not drawn), the max activity was 41.8% (inactive).
In the case of `Clc1ccc(-n2ncc3c(N4CCCC4)ncnc32)cc1`, the max activity is reported as 13.4% (inactive).
In the case of `Fc1ccc(-n2nnc(-c3cnc4ccccc4c3)n2)cc1`, the max activity is reported as 26.8% [at 1.6 µM] (inactive).
For `CCCCc1ccc(NC(=O)c2cnccn2)cc1`, the max activity was -14.3% [at 3 µM] (inactive).
For `CN(C)c1ccc(C(=O)Nc2nc3c(s2)CCCC3)cc1`, the max activity was -30% (inactive).
In the case of `O=C(NCc1ccco1)c1cc(NS(=O)(=O)c2cccc([N+](=O)[O-])c2)ccc1O`, the max activity is reported as 40.6% [at 0.38 µM] (inactive).
For `Cc1ccc(NC(=O)c2ncn(CC(=O)NCc3ccc4[nH]ccc4c3)n2)cc1C`, the max activity was 8.88% (inactive).
With `O=C(CN1C(=O)c2ccccc2S1(=O)=O)c1ccc(F)c(F)c1` the max activity was 11.6% (inactive).
For `c1ccc(-n2ncc3c(N4CCCCC4)ncnc32)cc1`, the max activity was -13.3% [at 3 µM] (inactive).
For `COc1ccc(S(=O)(=O)Nc2ccc3c(c2)C(=O)N([C@H](C)CO)C[C@H](C)[C@H](CN(C)S(=O)(=O)c2ccc(F)cc2)OCCCC[C@@H](C)O3)cc1`, the max activity was -23.7% [at 12 µM] (inactive).
With `COc1ccc2sc(NC(=O)c3ccco3)nc2c1` the max activity was 18.6% [at 0.05 µM] (inactive).
In the case of `CC(C)Nc1ncnc2c1cnn2-c1ccc(Cl)cc1`, the max activity is reported as 60.9% (inactive).
With `COc1ccc(-c2cc(C(=O)N3CCOCC3)no2)cc1` the max activity was -14.8% (inactive).
In the case of `Cc1ccc(-c2cnn3c(N4CCOCC4)cc(C)nc23)cc1`, the max activity is reported as 35.7% [at 0.38 µM] (inactive).
In the case of `c1ccc(COc2ccc(OCCCN3CCCC3)cc2)cc1`, the max activity is reported as -13.8% [at 0.05 µM] (inactive).
In the case of `CC(C)(C)n1ncc2c(=O)n(CC(=O)OCc3ccccc3)cnc21`, the max activity is reported as -10.3% [at 0.38 µM] (inactive).
With `c1ccc(-n2cnnc2SCc2cn3cccnc3n2)cc1` the max activity was 82.5% [at 0.8 µM] (inactive).
In the case of `CC(=O)Nc1ccc(S(=O)(=O)c2ccnc3cc(Cl)ccc23)cc1`, the max activity is reported as -26.3% [at 12 µM] (inactive).
In the case of `Cc1ccc(-n2[nH]c(=O)c(-c3ccccn3)c2C)cc1`, the max activity is reported as 41.3% [at 12 µM] (inactive).
With `Cc1ccc(-c2nc(-c3ccncc3)no2)cc1C` the max activity was -14.8% (inactive).
With `N#C[C@@H]1[C@H](c2ccc(C#CC3CCCCC3)cc2)[C@@H](CO)N1C(=O)c1cccc(F)c1` the max activity was 43.6% [at 0.09 µM] (inactive).
